Laboratory results taken from PubChem BioAssay AID1159580 (chemical genetic matrix, 2015).
About 2,000 (36%) of roughly 5,500 compounds were called active. Roughly 18% stayed inconclusive and do not appear here. Some of the results follow. A number with no mark means an inactive call. No stated cut-off is given here; in the data, active means normalized growth mostly below about 0.91 (no sharp cut-off); inconclusive means no clear call, values can overlap the other calls; inactive means mostly above about 0.92.

Assay: chemical genetic growth profiling, strain panel (AID 1159580);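 further: tested at 20 µM; growth read once vehicle control cultures reached saturation at 30 °C; 1 = growth at the plate median or of vehicle wells; lower values mean less growth of the strain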
Settings: growth OD

For `CCCCCCCCCc1ccc(O)cc1`, the normalized growth (S. cerevisiae deletion strains, locus YJR075W, strain HOC1, hits give low values) was 0.256 (active), the normalized growth (S. cerevisiae deletion strains, locus YKL009W, strain mrt4, hits give low values) was 0.616 (active) and the normalized growth (S. cerevisiae deletion strains, locus YKL068W, hits give low values) was 0.964. The normalized growth (S. cerevisiae deletion strains, locus YKL085W, strain MDH1 (second series), hits give low values) was 0.311 (active), the normalized growth (S. cerevisiae deletion strains, locus YKL085W, strain MDH1, hits give low values) was 0.311 (active) and the normalized growth (S. cerevisiae deletion strains, locus YKL160W, strain elf1, hits give low values) was 0.0913 (active). For the same compound, the normalized growth (S. cerevisiae deletion strains, locus YKL190W, strain CNB1, hits give low values) was 0.139 (active), the normalized growth (S. cerevisiae deletion strains, locus YKR001C, strain vps1, hits give low values) was 0.352 (active) and the normalized growth (S. cerevisiae deletion strains, locus YKR026C, strain gcn3, hits give low values) was 0.0658 (active). The normalized growth (S. cerevisiae deletion strains, locus YKR091W, strain srl3, hits give low values) was 0.0785 (active), the normalized growth (S. cerevisiae deletion strains, locus YLL001W, strain dnm1, hits give low values) was 0.0778 (active) and the normalized growth (S. cerevisiae deletion strains, locus YLL026W, hits give low values) was 0.0571 (active). The normalized growth (S. cerevisiae deletion strains, locus YLL041C, strain sdh2, hits give low values) was 0.0651 (active), the normalized growth (S. cerevisiae deletion strains, locus YLR027C, strain aat2, hits give low values) was 0.0531 (active) and the normalized growth (S. cerevisiae deletion strains, locus YLR039C, strain RIC1, hits give low values) was 0.106 (active). For the same compound, the normalized growth (S. cerevisiae deletion strains, locus YLR058C, strain SHM2, hits give low values) was 0.136 (active), the normalized growth (S. cerevisiae deletion strains, locus YLR102C, strain apc9, hits give low values) was 0.901 (active) and the normalized growth (S. cerevisiae deletion strains, locus YLR113W, strain HOG1, hits give low values) was 0.117 (active). The normalized growth (S. cerevisiae deletion strains, locus YLR221C, strain rsa3, hits give low values) was 0.0526 (active), the normalized growth (S. cerevisiae deletion strains, locus YLR258W, strain gsy2, hits give low values) was 0.062 (active) and the normalized growth (S. cerevisiae deletion strains, locus YLR262C, strain YPT6 (second series), hits give low values) was 0.0891 (active). For the same compound, the normalized growth (S. cerevisiae deletion strains, locus YLR262C, strain YPT6, hits give low values) was 0.139 (active), the normalized growth (S. cerevisiae deletion strains, locus YLR268W, strain sec22, hits give low values) was 0.74 (active) and the normalized growth (S. cerevisiae deletion strains, locus YLR320W, strain mms22, hits give low values) was 0.071 (active). The normalized growth (S. cerevisiae deletion strains, locus YLR330W, strain CHS5, hits give low values) was 0.321 (active), the normalized growth (S. cerevisiae deletion strains, locus YLR342W, strain FKS1 (second series), hits give low values) was 0.102 (active) and the normalized growth (S. cerevisiae deletion strains, locus YLR342W, strain FKS1, hits give low values) was 0.0664 (active). The normalized growth (S. cerevisiae deletion strains, locus YLR357W, strain rsc2, hits give low values) was 0.148 (active), the normalized growth (S. cerevisiae deletion strains, locus YLR370C, strain arc18, hits give low values) was 0.0667 (active) and the normalized growth (S. cerevisiae deletion strains, locus YLR371W, strain rom2, hits give low values) was 0.622 (active). The normalized growth (S. cerevisiae deletion strains, locus YLR384C, strain iki3, hits give low values) was 0.0786 (active), the normalized growth (S. cerevisiae deletion strains, locus YLR418C, strain cdc73, hits give low values) was 0.323 (active) and the normalized growth (S. cerevisiae deletion strains, locus YML016C, strain PPZ1, hits give low values) was 0.191 (active). The normalized growth (S. cerevisiae deletion strains, locus YML032C, strain rad52, hits give low values) was 0.497 (active), the normalized growth (S. cerevisiae deletion strains, locus YML120C, strain ndi1, hits give low values) was 0.0538 (active) and the normalized growth (S. cerevisiae deletion strains, locus YML124C, strain tub3, hits give low values) was 0.908 (active). For the same compound, the normalized growth (S. cerevisiae deletion strains, locus YMR058W, strain fet3, hits give low values) was 0.0622 (active), the normalized growth (S. cerevisiae deletion strains, locus YMR078C, strain ctf18, hits give low values) was 0.611 (active) and the normalized growth (S. cerevisiae deletion strains, locus YMR125W, strain sto1, hits give low values) was 0.0742 (active). For the same compound, the normalized growth (S. cerevisiae deletion strains, locus YMR129W, hits give low values) was 0.0704 (active), the normalized growth (S. cerevisiae deletion strains, locus YMR205C, strain PFK2, hits give low values) was 0.0794 (active) and the normalized growth (S. cerevisiae deletion strains, locus YMR223W, strain ubp8, hits give low values) was 0.558 (active). The normalized growth (S. cerevisiae deletion strains, locus YMR231W, strain pep5, hits give low values) was 0.0903 (active), the normalized growth (S. cerevisiae deletion strains, locus YMR263W, strain SAP30, hits give low values) was 0.099 (active) and the normalized growth (S. cerevisiae deletion strains, locus YMR307W, strain GAS1, hits give low values) was 0.121 (active). For the same compound, the normalized growth (S. cerevisiae deletion strains, locus YNL067W, strain RPL9B, hits give low values) was 0.254 (active), the normalized growth (S. cerevisiae deletion strains, locus YNL071W, strain lat1, hits give low values) was 0.0615 (active) and the normalized growth (S. cerevisiae deletion strains, locus YNL128W, strain TEP1, hits give low values) was 0.119 (active). For the same compound, the normalized growth (S. cerevisiae deletion strains, locus YNL153C, strain GIM3, hits give low values) was 0.117 (active), the normalized growth (S. cerevisiae deletion strains, locus YNL183C, strain NPR1, hits give low values) was 0.00185 (active) and the normalized growth (S. cerevisiae deletion strains, locus YNL209W, strain ssb2, hits give low values) was 0.0648 (active). For the same compound, the normalized growth (S. cerevisiae deletion strains, locus YNL233W, strain BNI4, hits give low values) was 0.0815 (active), the normalized growth (S. cerevisiae deletion strains, locus YNL248C, strain rpa49, hits give low values) was 0.076 (active) and the normalized growth (S. cerevisiae deletion strains, locus YNL250W, strain rad50, hits give low values) was 0.734 (active). The normalized growth (S. cerevisiae deletion strains, locus YNL271C, strain bni1, hits give low values) was 0.749 (active), the normalized growth (S. cerevisiae deletion strains, locus YNL298W, strain CLA4, hits give low values) was 0.437 (active) and the normalized growth (S. cerevisiae deletion strains, locus YNL307C, strain MCK1, hits give low values) was 0.292 (active). For the same compound, the normalized growth (S. cerevisiae deletion strains, locus YNL322C, strain KRE1 (second series), hits give low values) was 0.11 (active), the normalized growth (S. cerevisiae deletion strains, locus YNL322C, strain KRE1, hits give low values) was 0.167 (active) and the normalized growth (S. cerevisiae deletion strains, locus YNR049C, strain mso1, hits give low values) was 0.0733 (active). The normalized growth (S. cerevisiae deletion strains, locus YNR052C, strain pop2, hits give low values) was 0.538 (active), the normalized growth (S. cerevisiae deletion strains, locus YOL006C, strain TOP1, hits give low values) was 0.217 (active) and the normalized growth (S. cerevisiae deletion strains, locus YOL012C, strain htz1) was 0.624. For the same compound, the normalized growth (S. cerevisiae deletion strains, locus YOL147C, strain pex11, hits give low values) was 0.444 (active), the normalized growth (S. cerevisiae deletion strains, locus YOR001W, strain rrp6, hits give low values) was 0.0626 (active) and the normalized growth (S. cerevisiae deletion strains, locus YOR061W, strain CKA2, hits give low values) was 0.102 (active). For the same compound, the normalized growth (S. cerevisiae deletion strains, locus YOR069W, strain VPS5, hits give low values) was 0.217 (active), the normalized growth (S. cerevisiae deletion strains, locus YOR070C, strain gyp1, hits give low values) was 0.063 (active) and the normalized growth (S. cerevisiae deletion strains, locus YOR080W, strain dia2, hits give low values) was 0.0669 (active). The normalized growth (S. cerevisiae deletion strains, locus YOR083W, strain WHI5, hits give low values) was 0.0608 (active), the normalized growth (S. cerevisiae deletion strains, locus YOR106W, strain vam3, hits give low values) was 0.0604 (active) and the normalized growth (S. cerevisiae deletion strains, locus YOR136W, strain idh2, hits give low values) was 0.758 (active). For the same compound, the normalized growth (S. cerevisiae deletion strains, locus YOR144C, strain elg1, hits give low values) was 0.553 (active), the normalized growth (S. cerevisiae deletion strains, locus YOR184W, strain ser1, hits give low values) was 0.506 (active) and the normalized growth (S. cerevisiae deletion strains, locus YOR231W, strain MKK1, hits give low values) was 0.101 (active). The normalized growth (S. cerevisiae deletion strains, locus YOR265W, strain rbl2, hits give low values) was 0.0564 (active), the normalized growth (S. cerevisiae deletion strains, locus YOR270C, strain vph1, hits give low values) was 0.102 (active) and the normalized growth (S. cerevisiae deletion strains, locus YOR290C, strain snf2, hits give low values) was 0.0652 (active). The normalized growth (S. cerevisiae deletion strains, locus YOR316C, strain cot1, hits give low values) was 0.799 (active), the normalized growth (S. cerevisiae deletion strains, locus YPL051W, strain arl3, hits give low values) was 0.0626 (active) and the normalized growth (S. cerevisiae deletion strains, locus YPL055C, strain LGE1, hits give low values) was 0.1 (active). The normalized growth (S. cerevisiae deletion strains, locus YPL078C, strain atp4, hits give low values) was 0.0621 (active), the normalized growth (S. cerevisiae deletion strains, locus YPL106C, strain sse1, hits give low values) was 0.0816 (active) and the normalized growth (S. cerevisiae deletion strains, locus YPL240C, strain hsp82, hits give low values) was 0.0552 (active). For the same compound, the normalized growth (S. cerevisiae deletion strains, locus YPL241C, strain CIN2, hits give low values) was 0.219 (active), the normalized growth (S. cerevisiae deletion strains, locus YPL256C, strain CLN2, hits give low values) was 0.109 (active) and the normalized growth (S. cerevisiae deletion strains, locus YPR119W, strain clb2, hits give low values) was 0.67 (active). For the same compound, the normalized growth (S. cerevisiae deletion strains, locus YPR141C, strain kar3, hits give low values) was 0.992, the normalized growth (S. cerevisiae deletion strains, locus YPR163C, strain tif3, hits give low values) was 0.86 (active) and the normalized growth (S. cerevisiae deletion strains, locus YPR167C, strain met16, hits give low values) was 0.655 (active). For the same compound, the normalized growth (S. cerevisiae deletion strains, strain wtn01, hits give low values) was 0.813 (active) and the normalized growth (S. cerevisiae strains, strain wild type, hits give low values) was 0.112 (active).
